Changes are numbered by the printed parent chain.

What all share (test): PBM; 200 nM protein, PBS
Common to all, as to details: dsDNA, one strand shown

In experiment [1] the target is NKX2-5 (Homo sapiens, UniProt P52952 125-210, R139K).
Experiment [2] deals with HOXA4 (Homo sapiens, UniProt Q00056 201-287, W262R).
In experiment [3] the target is PRRX1 (Homo sapiens, UniProt P54821 80-166, F113S).
Experiment [4] concerns the target HOXA4 (Homo sapiens, UniProt Q00056 201-287, R217L).
Experiment [5] deals with T1, NKX2-6 (Homo sapiens, UniProt A6NCS4 118-204).
T1 sequence: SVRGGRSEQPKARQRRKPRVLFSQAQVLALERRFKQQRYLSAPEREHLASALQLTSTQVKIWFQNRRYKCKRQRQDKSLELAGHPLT

Experiment [6] deals with HOXA4 (Homo sapiens, UniProt Q00056 201-287).
In experiment [7] the target is T2, NKX2-6 (Homo sapiens, UniProt A6NCS4 118-204, F151L).
T2 sequence: T1 sequence with F34L

Experiment [8] deals with HOXA4 (Homo sapiens, UniProt Q00056 201-287, W262F).
In experiment [9] the target is PRRX1 (Homo sapiens, UniProt P54821 80-166).
The target of experiment [10] is NKX2-5 (Homo sapiens, UniProt P52952 125-210).
The target in experiment [11] is HOXB6 (Homo sapiens, UniProt P17509 132-218, K202E).
For experiment [12], the target named is HOXB6 (Homo sapiens, UniProt P17509 132-218).
For experiment [13], the target named is HOXA7 (Homo sapiens, UniProt P31268 116-202).
Experiment [14] has as its target HOXA7 (Homo sapiens, UniProt P31268 116-202, W177C).
In experiment [15] the target is ALX1 (Homo sapiens, UniProt Q15699 118-204, L144V).
Experiment [16] deals with ALX1 (Homo sapiens, UniProt Q15699 118-204, L144R).
Experiment [17] has as its target ALX1 (Homo sapiens, UniProt Q15699 118-204).
The target in experiment [18] is HOXA2 (Homo sapiens, UniProt O43364 129-215, R185T).
Experiment [19] deals with HOXA2 (Homo sapiens, UniProt O43364 129-215, R185K).
Experiment [20] deals with HOXA2 (Homo sapiens, UniProt O43364 129-215, Y150S).
For experiment [21], the target named is HOXA2 (Homo sapiens, UniProt O43364 129-215).
Chain of HOXA2 (Homo sapiens, UniProt O43364 129-215) (O43364 129-215): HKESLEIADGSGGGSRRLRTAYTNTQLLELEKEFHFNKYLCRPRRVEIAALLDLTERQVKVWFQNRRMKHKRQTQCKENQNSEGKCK

Chain of HOXA4 (Homo sapiens, UniProt Q00056 201-287, W262R) (Q00056 201-287 W262R): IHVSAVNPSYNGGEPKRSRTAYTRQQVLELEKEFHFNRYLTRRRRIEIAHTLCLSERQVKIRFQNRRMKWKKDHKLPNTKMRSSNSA
Chain of NKX2-5 (Homo sapiens, UniProt P52952 125-210) (P52952 125-210): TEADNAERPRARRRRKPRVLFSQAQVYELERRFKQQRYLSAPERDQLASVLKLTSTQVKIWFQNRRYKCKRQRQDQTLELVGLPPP
Chain of NKX2-5 (Homo sapiens, UniProt P52952 125-210, R139K) (P52952 125-210 R139K): as the sequence (P52952 125-210) above, with R15K counted along it
Chain of HOXA4 (Homo sapiens, UniProt Q00056 201-287, W262F) (Q00056 201-287 W262F): as the sequence (Q00056 201-287 W262R) above, with R62F counted along it
Chain of HOXA4 (Homo sapiens, UniProt Q00056 201-287, R217L) (Q00056 201-287 R217L): as the sequence (Q00056 201-287 W262R) above, with R17L, R62W counted along it
Chain of HOXA4 (Homo sapiens, UniProt Q00056 201-287) (Q00056 201-287): as the sequence (Q00056 201-287 W262R) above, with R62W counted along it
Chain of HOXA7 (Homo sapiens, UniProt P31268 116-202, W177C) (P31268 116-202 W177C): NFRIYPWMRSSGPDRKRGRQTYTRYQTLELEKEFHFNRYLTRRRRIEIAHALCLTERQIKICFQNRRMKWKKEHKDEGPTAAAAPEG
Chain of PRRX1 (Homo sapiens, UniProt P54821 80-166) (P54821 80-166): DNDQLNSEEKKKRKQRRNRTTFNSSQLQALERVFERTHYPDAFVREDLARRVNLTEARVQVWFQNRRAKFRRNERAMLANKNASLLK
Chain of PRRX1 (Homo sapiens, UniProt P54821 80-166, F113S) (P54821 80-166 F113S): as the sequence (P54821 80-166) above, with F34S counted along it
Chain of HOXA7 (Homo sapiens, UniProt P31268 116-202) (P31268 116-202): as the sequence (P31268 116-202 W177C) above, with C62W counted along it
Chain of HOXB6 (Homo sapiens, UniProt P17509 132-218) (P17509 132-218): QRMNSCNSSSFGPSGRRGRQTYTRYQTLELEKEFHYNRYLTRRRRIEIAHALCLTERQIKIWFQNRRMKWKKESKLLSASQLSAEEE
Chain of HOXA2 (Homo sapiens, UniProt O43364 129-215, R185T) (O43364 129-215 R185T): as the sequence (O43364 129-215) above, with R57T counted along it
Chain of ALX1 (Homo sapiens, UniProt Q15699 118-204) (Q15699 118-204): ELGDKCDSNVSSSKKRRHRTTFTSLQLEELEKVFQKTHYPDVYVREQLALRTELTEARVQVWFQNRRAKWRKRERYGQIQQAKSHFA
Chain of HOXA2 (Homo sapiens, UniProt O43364 129-215, R185K) (O43364 129-215 R185K): as the sequence (O43364 129-215) above, with R57K counted along it
Chain of HOXB6 (Homo sapiens, UniProt P17509 132-218, K202E) (P17509 132-218 K202E): as the sequence (P17509 132-218) above, with K71E counted along it
Chain of ALX1 (Homo sapiens, UniProt Q15699 118-204, L144R) (Q15699 118-204 L144R): as the sequence (Q15699 118-204) above, with L27R counted along it
Chain of HOXA2 (Homo sapiens, UniProt O43364 129-215, Y150S) (O43364 129-215 Y150S): as the sequence (O43364 129-215) above, with Y22S counted along it
Chain of ALX1 (Homo sapiens, UniProt Q15699 118-204, L144V) (Q15699 118-204 L144V): as the sequence (Q15699 118-204) above, with L27V counted along it

For the sequence GTCTAGAC, the binding signal with NKX2-5 [1] is 9.21 upbm affinity estimate (log intensity, higher = more binding, comparable within an allelic series); with HOXA4 [2], 9.98 upbm affinity estimate (log intensity, higher = more binding, comparable within an allelic series); with PRRX1 [3] it was 9.59 upbm affinity estimate (log intensity, higher = more binding, comparable within an allelic series); with HOXA4 [4], 10.1 upbm affinity estimate (log intensity, higher = more binding, comparable within an allelic series); with NKX2-6 [5], 10.1 upbm affinity estimate (log intensity, higher = more binding, comparable within an allelic series); with HOXA4 [6] it was 9.99 upbm affinity estimate (log intensity, higher = more binding, comparable within an allelic series). The binding signal was 9.52 upbm affinity estimate (log intensity, higher = more binding, comparable within an allelic series) with NKX2-6 [7]; 10 upbm affinity estimate (log intensity, higher = more binding, comparable within an allelic series) in the experiment with HOXA4 [8]; 9.88 upbm affinity estimate (log intensity, higher = more binding, comparable within an allelic series) in the experiment with PRRX1 [9]; 9.52 upbm affinity estimate (log intensity, higher = more binding, comparable within an allelic series) with NKX2-5 [10].

For ACGCCCGG, the binding signal with NKX2-5 [1] was 8.77 upbm affinity estimate (log intensity, higher = more binding, comparable within an allelic series); with HOXB6 [11], 8.95 upbm affinity estimate (log intensity, higher = more binding, comparable within an allelic series); in the experiment with NKX2-5 [10], 8.74 upbm affinity estimate (log intensity, higher = more binding, comparable within an allelic series); with HOXB6 [12], 9.06 upbm affinity estimate (log intensity, higher = more binding, comparable within an allelic series).

Consider ACCGTGTC, for which the binding signal with NKX2-5 [1] was 8.73 upbm affinity estimate (log intensity, higher = more binding, comparable within an allelic series); with HOXA7 [13], 8.54 upbm affinity estimate (log intensity, higher = more binding, comparable within an allelic series); with HOXA7 [14], 8.46 upbm affinity estimate (log intensity, higher = more binding, comparable within an allelic series); with NKX2-5 [10] it was 8.93 upbm affinity estimate (log intensity, higher = more binding, comparable within an allelic series).

Regarding GGCAGGAC, the binding signal in the experiment with NKX2-5 [1] is 8.66 upbm affinity estimate (log intensity, higher = more binding, comparable within an allelic series); with HOXA4 [2], 9.94 upbm affinity estimate (log intensity, higher = more binding, comparable within an allelic series); with PRRX1 [3], 9.23 upbm affinity estimate (log intensity, higher = more binding, comparable within an allelic series); with HOXA4 [4], 9.72 upbm affinity estimate (log intensity, higher = more binding, comparable within an allelic series); with HOXA4 [6], 9.8 upbm affinity estimate (log intensity, higher = more binding, comparable within an allelic series); with HOXA4 [8], 9.93 upbm affinity estimate (log intensity, higher = more binding, comparable within an allelic series). Also, the binding signal with PRRX1 [9] is 8.98 upbm affinity estimate (log intensity, higher = more binding, comparable within an allelic series); with NKX2-5 [10] it was 8.83 upbm affinity estimate (log intensity, higher = more binding, comparable within an allelic series).

With CCCAACGG, the binding signal was 8.75 upbm affinity estimate (log intensity, higher = more binding, comparable within an allelic series) with NKX2-5 [1]; 9.93 upbm affinity estimate (log intensity, higher = more binding, comparable within an allelic series) in the experiment with HOXA4 [2]; 9.99 upbm affinity estimate (log intensity, higher = more binding, comparable within an allelic series) in the experiment with HOXA4 [4]; 6.54 upbm affinity estimate (log intensity, higher = more binding, comparable within an allelic series) with ALX1 [15]; 6.52 upbm affinity estimate (log intensity, higher = more binding, comparable within an allelic series) with ALX1 [16]; 9.83 upbm affinity estimate (log intensity, higher = more binding, comparable within an allelic series) in the experiment with HOXA4 [6]. The binding signal with ALX1 [17] was 6.46 upbm affinity estimate (log intensity, higher = more binding, comparable within an allelic series); with HOXA4 [8], 10 upbm affinity estimate (log intensity, higher = more binding, comparable within an allelic series); in the experiment with NKX2-5 [10], 8.76 upbm affinity estimate (log intensity, higher = more binding, comparable within an allelic series).

Turning to AGGCCAGC, the binding signal is 8.71 upbm affinity estimate (log intensity, higher = more binding, comparable within an allelic series) in the experiment with NKX2-5 [1]; 8.41 upbm affinity estimate (log intensity, higher = more binding, comparable within an allelic series) with HOXA7 [13]; 8.42 upbm affinity estimate (log intensity, higher = more binding, comparable within an allelic series) with HOXA7 [14]; 8.67 upbm affinity estimate (log intensity, higher = more binding, comparable within an allelic series) with NKX2-5 [10].

Consider CCGAGGTC, for which the binding signal in the experiment with NKX2-5 [1] is 8.47 upbm affinity estimate (log intensity, higher = more binding, comparable within an allelic series); with HOXA2 [18] it was 6.93 upbm affinity estimate (log intensity, higher = more binding, comparable within an allelic series); in the experiment with HOXA2 [19], 10.2 upbm affinity estimate (log intensity, higher = more binding, comparable within an allelic series); with HOXA2 [20] it was 10.4 upbm affinity estimate (log intensity, higher = more binding, comparable within an allelic series); in the experiment with HOXA2 [21], 7.18 upbm affinity estimate (log intensity, higher = more binding, comparable within an allelic series); with NKX2-5 [10], 8.66 upbm affinity estimate (log intensity, higher = more binding, comparable within an allelic series).

These data come from PMC11006913.
